Screens from PubChem.
Rows were chosen to be rich in hits. Some 6.3% of all compounds tested hit in one or more screens of this group.
Gal4-VP16 FLuc = Gal4-VP16 reporter inhibition counter-screen; Drosophila S2 Gal4-VP16 UAS-luciferase, luminescence, 20 h; Potency, µM (top dose mostly 53.6 µM), for the others: top-dose activity, negative = inhibition, most hits filed as inhibitors; 310,000 compounds, 3.5% hits; AID 2546;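 note: Gal4-VP16 expression switched on by copper sulfate through the metallothionein promoter; % is set by controls: 0 for no effect and ±100 for the full control effect; nearly all actives have a fitted effect of over 50% in size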
HepG2 viability = kills HepG2 cells in TGF-b inhibitor counter-screen | 410,000 compounds, 0.76% hits | Potency, µM (doses to about 46.1 µM), inactives show at the highest dose activity change, negative = cytotoxicity, usual class: cytotoxic | HepG2 CAGA-GFP viability, ATP luminescence, 18 h
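CellTiter-Glo luminescence gave cytotoxicity after 18 hours at 37 degrees C. The cells were HepG2 CAGA-GFP in 1% FBS DMEM, stimulated with 500 pg/mL TGF-beta after compound addition. %Activity was normalised to no-cell wells (complete cell-killing) and DMSO (no toxicity), and curves were fitted and classified.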
S2 tox = viability counter-screen for ATXN expression inhibitors; Potency, µM (series often up to 56.7 µM), hits mostly cytotoxic; S2 cells (HEK-293 line with an ATXN2-luciferase reporter) viability, CellTiter-Fluor protease fluorescence, 24 h; 400,000 compounds, 0.49% hits; AID 651635; note: nearly all actives have a fitted effect of over 40% in size
ATXN2 expr inh = reduces ATXN2 reporter expression in HEK-293 cells; HEK-293 ATXN2-luciferase reporter, luminescence, 24 h; AID 1745845; 360,000 compounds, 0.72% hits; Potency, µM (titrated, usually from 57 µM), inactives show at the highest dose activity change, negative = inhibition, usual class: inhibitors; note: % is set by controls: 0 for no effect and ±100 for the full control effect; nearly all actives have a fitted effect of over 55% in size
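ATXN2-luciferase reporter cells (luciferase flanked by upstream and downstream ATXN2 gene portions) were treated 24 h at 37 °C with compounds at up to 57 uM. SteadyGlo luminescence gave expression; GF-AFC fluorescence gave viability.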
RORg inh = inhibitors of mouse ROR gamma transcriptional activity; P51450; Drosophila S2 Gal4-RORgamma UAS-luciferase reporter, 20 h; Potency, µM (top dose mostly 53.6 µM), inactives show top-dose activity change, negative = inhibition, hits mostly inhibitors; 310,000 compounds, 5.4% hits; AID 2551; note: % is set by controls: 0 for no effect and ±100 for the full control effect; nearly all actives have a fitted effect of over 60% in size
Target sequence (P51450 whole entry, looked up, the tested form may be a part): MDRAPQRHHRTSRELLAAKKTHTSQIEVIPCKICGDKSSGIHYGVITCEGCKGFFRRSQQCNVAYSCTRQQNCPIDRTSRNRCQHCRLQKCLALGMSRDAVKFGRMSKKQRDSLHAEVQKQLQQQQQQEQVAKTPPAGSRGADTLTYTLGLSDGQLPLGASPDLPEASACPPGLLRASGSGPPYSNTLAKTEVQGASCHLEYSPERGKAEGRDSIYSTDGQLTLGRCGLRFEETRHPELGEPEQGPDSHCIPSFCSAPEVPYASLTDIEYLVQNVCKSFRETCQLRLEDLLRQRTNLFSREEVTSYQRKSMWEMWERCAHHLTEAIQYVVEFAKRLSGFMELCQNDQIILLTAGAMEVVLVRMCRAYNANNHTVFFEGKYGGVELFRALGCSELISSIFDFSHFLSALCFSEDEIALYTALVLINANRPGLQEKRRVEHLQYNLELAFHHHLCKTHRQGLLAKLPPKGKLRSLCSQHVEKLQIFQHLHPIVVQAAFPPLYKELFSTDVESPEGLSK
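Drosophila S2 cells stably expressing Gal4-DBD/mouse RORγ fusion under metallothionein promoter plus UAS-luciferase; compound 1 h, then 700 uM CuSO4 induction for 20 h at ambient temperature; inhibition read as reduced luminescence.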
TGFb SMAD3 inh = inhibitors of TGF-b signaling; HepG2 CAGA-GFP TGF-b/SMAD3 reporter, GFP fluorescence, 18 h; TGF-beta stimulated, 500 pg/mL final; Potency, µM (titrated, usually from 46.1 µM), without a hit: top-dose activity, negative = inhibition, actives largely listed as inhibitors; 410,000 compounds, 1.2% hits; AID 588855; note: % is set by controls: 0 for no effect and ±100 for the full control effect; nearly all actives have a fitted effect of over 65% in size
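Inhibition was scored as loss of TGF-beta-induced (500 pg/mL final, 18 hours, 37 degrees C) GFP in HEPG2 cells carrying a CAGA-GFP reporter, in DMEM with 1% FBS. Well GFP was summed per cell; Activity was normalised to unstimulated and stimulated DMSO wells, then concentration-response fitting.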
Active calls of the source: *; i = inactive; u = inconclusive; x = no result given; ! = a repeat was not active; [ ] = dose if it differs, or a comment. Calls come from the whole dose curve; as a rule, active = well fitted curve in the direction sought with a large enough effect; inconclusive = small, poorly fitted or top-dose-only effect, or another doubt; inactive = no such curve, though single readings can be large; an effect the other way counts as inactive or inconclusive. Potency is the fitted concentration of half-maximal effect.

SMILES | Gal4-VP16 FLuc | HepG2 viability | S2 tox | ATXN2 expr inh | RORg inh | TGFb SMAD3 inh
COCCn1c(=O)c(-c2cn(C)c3ccccc23)nc2cnc(Oc3ccc(OC)cc3)nc21 | 4% | x | x | x | 5% | x
CC(C)(C)c1ccc(-c2n[nH]c(=S)n2-c2ccccc2)cc1 | 2.8µM* | 2% | i | -6% | 3.2µM* | -14%
CC1CC2=C(NC(=S)NC2c2ccc(F)cc2)/C(=C/c2ccc(F)cc2)C1 (configuration not stated) | 7.1µM* | -4% | i | -4% | 1.6µM* | u
COc1cccc2sc(NC(=O)c3ccc4c(c3)OCCO4)nc12 | x | -29% | x | x | x | 3%
CCC1(C)Cc2c(sc3nc(NC)n(C)c(=O)c23)CO1 (configuration not stated) | -12% | -29% | i | 14% | 39% | -4%
Oc1ccc2ccccc2c1/C=N/c1nccs1 | -7% | -21% | u | -15% | 1% | -14%
C(=C\c1ccc2nncn2c1)/c1ccccc1 | x | 8% | i | 37% | x | 9%
Cc1oc(-c2cccc(C(F)(F)F)c2)nc1CN1CCOCC1 | 5µM* | 4% | i | 4% | 0.79µM* | 0%
Brc1cccc(-c2cnc3n2CCCCC3)c1 | 10µM* | -38% | i | -30% | 0.4µM* | -8%
CCOc1ccc(CNS(=O)(=O)c2ccc3[nH]c4c(c3c2)CCCC4)cc1OC | x | -11% | u | -10% | x | u
COc1ccc(NC(=O)CN(C)C(=O)c2ccc(=O)[nH]c2)cc1 | u | 1% | i | 10% | u | 3%
CSc1ncccc1C(=O)NCC1Cc2cc(-c3cnccn3)ccc2O1 (configuration not stated) | x | x | i | x | x | x
CCCCc1c(C)nc2c(-c3ccc(Cl)cc3)c(C)[nH]n2c1=O | x | -31% | u | u | x | u
Cc1oc(-c2ccccc2Cl)nc1CS(=O)(=O)CC(=O)NC(C)c1ccccc1 (configuration not stated) | -7% | -23% | i | -6% | 9% | u
O=C(CCn1cncn1)NCC1Cc2cc(-c3ccsc3)cc(Cl)c2O1 (configuration not stated) | x | x | i | x | x | x
O=C(Nc1ccc(N2CCN(C(=O)c3cccs3)CC2)cc1)c1ccc([N+](=O)[O-])o1 | u | x | x | x | 13µM* | x
COc1ccc(-c2cnnc(N/N=C/c3ccc(O)c(O)c3)n2)cc1 | 8.9µM* | -31% | i | 8% | u | -20%
COc1cc(NS(=O)(=O)c2cccc([N+](=O)[O-])c2)c2ncccc2c1 | 2µM* | x | x | x | 1.1µM* | x
O=C(NCCO)C1CCN(S(=O)(=O)c2ccc(F)cc2)CC1 | -3% | 0% | i | 10% | -5% | 17%
O=C(NC(=S)Nc1ccccc1F)c1ccc(Br)o1 | u | -29% | i | x | 4.5µM* | -25%
Cc1csc(NC(=O)c2cc3c(s2)CCCCC3)n1 | 4µM* | -1% | i | -49% | 2.8µM* | 0%
CC1(C)CC(=O)C2=C(C1)N(Cc1ccccc1)C(=O)C2(NC(=O)C(C)(C)C)C(F)(F)F (configuration not stated) | 2% | -1% | i | 2% | 11µM* | 20%
C=CCn1c(-c2ccc(S(=O)(=O)N3CCOCC3)cc2)csc1=Nc1ccccc1 | 14µM* | -12% | i | -15% | -7% | -2%
CCOC(=O)c1ccc2c(c1)n(CC)c(/C=C/Nc1ccccc1)[n+]2CC | -11% | -28% | 11µM* | u | -3% | 9%
CN1CC(=O)N(C)c2ncn(Cc3ccccc3)c2C1=O | -8%[0.365 µM] | 6% | i | -1% | 4.5µM* | 20%
SMILES | Gal4-VP16 FLuc | HepG2 viability | S2 tox | ATXN2 expr inh | RORg inh | TGFb SMAD3 inh
Cc1nc(N(C)Cc2ccccc2)c2c(C)c(C)sc2n1 | u | -4% | i | -24% | 20µM* | u
CCSc1ncc(Cl)c(C(=O)Nc2ccccc2OC)n1 | -1% | -36% | u | u | -44% | -12%
CCCCNC(=O)[C@@H]1CC=C[C@@H]2CCN(C3CCCCC3)C(=O)[C@@H]21 | x | -36% | x | x | x | -28%
CC(=O)c1c(C)oc2ccc(N(C(C)=O)S(=O)(=O)c3ccc(Cl)c([N+](=O)[O-])c3)cc12 | u | -21% | x | 25µM* | u | 7%
COc1ccc(S(=O)(=O)NC(=O)C2(C)CCN2C(=O)C2CCCCC2)cc1OC (configuration not stated) | x | 5% | i | 11% | x | 8%
CC(c1ccncn1)N(C)Cc1nc(Cc2ccccc2F)no1 (configuration not stated) | 3% | 1% | i | -26% | 15% | -2%
COc1ccc(N(C)S(=O)(=O)c2cccc(C(=O)OCC(=O)N(C)c3ccccc3)c2)cc1 | x | -27% | i | 4% | x | -1%
CCNC(=O)CSc1nnc(-c2cc(-c3ccc(Cl)cc3)nc3ccccc23)o1 | u | -18% | i | -13% | 0.2µM* | 3%
CC(NC(=O)c1cc(F)ccc1F)c1nnc2n1CCN(Cc1ccco1)CC2 (configuration not stated) | x | x | i | x | x | x
S=C1NC2=C(CCC/C2=C\c2ccc(Cl)cc2)C(c2ccc(Cl)cc2)N1 (configuration not stated) | u | 9% | i | 14% | 15% | 18µM*
COc1cc(C2(c3ccc(O)c(OC)c3)C(=O)Nc3c(Br)cc(Br)cc32)ccc1O | x | -95% | u | x | x | 25µM*
O=C(Cn1cc(/C=N/NC(=O)c2cccc3ccccc23)c2ccccc21)Nc1ccc(F)cc1 | -8% | 0% | i | -1% | 0% | -14%
COc1ccc(-c2csc(=NCCO)n2-c2ccccc2)cc1 | -3% | -2% | i | -24% | u | -13%
S=C(NCc1ccccc1)NNc1nc2ccccc2[nH]1 | -9% | -17% | i | 10% | 4.5µM* | -24%
CCCCCc1nc2sc3c(c2c(=O)n1NC(=O)c1ccc([N+](=O)[O-])cc1)CC(C)(C)OC3 | -87% | -3% | u | u | 22µM* | u
CCCCCCN1C[C@H](n2cc(C3CC3)nn2)[C@@H](O)C[C@@H]1c1ccc(OC)cc1 | x | -99% | 25µM* | u | x | u
